Compound activity (PubChem BioAssay)
Bfl-1 A1 inh: inhibitors of the anti-apoptotic protein A1, read as caspase activation; MEF A1-2A-BIM cells, Caspase-Glo 3/7 luminescence, 3 h; percent of clofoctol response, vehicle zero; caspase activation, % (no concentration beside the values); actives 0.066% (n = 330,000);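 active = over half of replicate activation scores above 10%, or exactly half above 10 with the replicate mean above 10; inconclusive = replicate mean below 10 yet half the replicates above 10; inactive = over half of replicates below 10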
Efflux pump inh: inhibitors of Candida antifungal efflux pumps expressed in yeast; S. cerevisiae Candida pump triplex, Nile Red efflux; inhibition, % at 10 µM; actives 0.44% (n = 330,000); AID 485275;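 active = plate passing quality check with inhibition over a set limit, or well fluorescence over plate mean plus 4 SD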;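 also: Nile Red retained in pooled yeast measured as flow cytometry median fluorescence; 0% = buffer negative control and 100% = Enniatin B positive control; higher means more Nile Red kept so more efflux inhibition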
Mot1-301 SUMO: inhibitors of SUMOylation pathway: yeast Mot1-301 growth rescue; S. cerevisiae Mot1-301 growth rescue, ATP luminescence, 38.5C; percent above DMSO median, 100 means doubled; growth rescue, % at 18.8 µM; actives 1% (n = 320,000); AID 2716;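 active = every valid replicate shows activation above 250% relative to neutral control wells; inactive = the rest, any valid replicate at or below 250%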;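 also: OY570 slx delta 5 strain wells were the positive control but not used for scaling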
VLA-4 inh: inhibition in a human VLA-4 binding assay; P13612; VLA-4 expressing cells, ligand binding flow cytometry; inhibition, % (about 7 µM as worked out from the volumes in the protocol); actives 0.2% (n = 330,000); in the data active = inhibition above about 50%
Target sequence (P13612 whole entry, looked up): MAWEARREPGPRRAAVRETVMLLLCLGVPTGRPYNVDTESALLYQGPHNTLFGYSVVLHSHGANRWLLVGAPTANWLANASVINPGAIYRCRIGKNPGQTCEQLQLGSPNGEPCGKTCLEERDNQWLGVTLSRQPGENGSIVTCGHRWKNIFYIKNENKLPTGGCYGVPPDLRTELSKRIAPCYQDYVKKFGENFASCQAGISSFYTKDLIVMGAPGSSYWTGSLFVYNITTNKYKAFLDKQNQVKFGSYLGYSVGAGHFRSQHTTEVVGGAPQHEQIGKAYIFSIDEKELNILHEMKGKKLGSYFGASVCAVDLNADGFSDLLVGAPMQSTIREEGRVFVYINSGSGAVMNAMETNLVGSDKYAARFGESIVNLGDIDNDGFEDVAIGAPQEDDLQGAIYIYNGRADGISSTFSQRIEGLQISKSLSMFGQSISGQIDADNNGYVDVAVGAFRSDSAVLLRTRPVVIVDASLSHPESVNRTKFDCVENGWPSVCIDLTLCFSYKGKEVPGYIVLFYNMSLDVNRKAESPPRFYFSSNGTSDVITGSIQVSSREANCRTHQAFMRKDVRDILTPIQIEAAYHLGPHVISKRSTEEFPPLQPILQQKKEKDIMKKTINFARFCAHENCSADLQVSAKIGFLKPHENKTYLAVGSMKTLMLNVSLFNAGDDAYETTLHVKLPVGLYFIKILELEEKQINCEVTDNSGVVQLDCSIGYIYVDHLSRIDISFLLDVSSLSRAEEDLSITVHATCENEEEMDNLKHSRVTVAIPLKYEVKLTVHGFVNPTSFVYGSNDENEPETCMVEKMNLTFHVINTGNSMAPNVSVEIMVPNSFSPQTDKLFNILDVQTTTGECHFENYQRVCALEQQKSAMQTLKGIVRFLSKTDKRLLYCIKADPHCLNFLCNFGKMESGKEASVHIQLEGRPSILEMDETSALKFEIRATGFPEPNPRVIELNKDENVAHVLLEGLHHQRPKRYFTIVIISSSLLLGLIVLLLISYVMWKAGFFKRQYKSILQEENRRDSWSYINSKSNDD
ALR inh: human ALR oxidase inhibition via reduced H2O2 | AID 485317 | inhibition, % (concentration not given with the values) | purified ALR, DTT oxidation, H2O2 HRP-luminol luminescence | actives 3.8% (n = 290,000);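 active = mean replicate inhibition above about 79%, with every replicate also reaching it, limit read from the data; inconclusive = only one of the two criteria met; inactive = mean below limit and not every replicate reaching it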
AHR act: activates the human aryl hydrocarbon receptor; actives 2.5% (n = 320,000); AHR-responsive luciferase reporter cells, luminescence; activation, % at 5 µM; P35869; in the data active = activation above about 47%;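 also: 0% = vehicle wells and 100% = reference agonist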
AHR act cf: confirmation of human aryl hydrocarbon receptor activators. AID 2845. activation, % at 9 µM. human cells, AHR-responsive luciferase reporter, luminescence. shares compounds with AHR act. actives 87% (n = 2,300); in the data active = activation above about 49%;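 also: HepG2 hepatoma cells carrying a DRE-driven firefly luciferase reporter; 0% = vehicle wells and 100% = reference agonist wells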
PXR act counter: activates human PXR in AHR activator counter-screen; actives 88% (n = 2,300); activation, % at 11.6 µM; cell-based PXR reporter, luciferase luminescence; shares compounds with AHR act; AID 434939; in the data active = activation above about 11%;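 also: human hepatoma DPX-2 cells expressing full-length human PXR; 0% = DMSO and 100% = reference agonist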
* hit, by the source's call. Most compounds without a hit are left out; they make up all but 7.2% or so of the library.

What do the screens show for `COc1ccc2nnc(-c3ccc(C(F)(F)F)cc3)n2n1`?
Bfl-1 A1 inh: 0; Efflux pump inh: 0; Mot1-301 SUMO: -11; VLA-4 inh: 4; ALR inh: 29; AHR act: 81*; AHR act cf: 105*; PXR act counter: 18*

How did CCOC(=O)CSc1ccc(S(=O)(=O)N(C)C2CCCCC2)cc1[N+](=O)[O-] do in these assays?
Bfl-1 A1 inh: 0; Efflux pump inh: 0; Mot1-301 SUMO: 192; VLA-4 inh: 15; ALR inh: -4; AHR act: -4

Results for Nc1cc(-c2cccc([N+](=O)[O-])c2)[nH]n1 ?
Bfl-1 A1 inh: 0; Efflux pump inh: 0; Mot1-301 SUMO: 1; VLA-4 inh: 7; ALR inh: 72; AHR act: 11

How did O=C(Nc1nccs1)c1cc2c(s1)-c1ccccc1OC2 do in these assays?
Bfl-1 A1 inh: -1; Efflux pump inh: 0; Mot1-301 SUMO: 158; VLA-4 inh: 13; ALR inh: -1; AHR act: 150*; AHR act cf: 115*; PXR act counter: 20*

How did c1ccc(-n2nc3c(ccc4cnnc43)[nH]2)cc1 do in these assays?
Bfl-1 A1 inh: 0; Efflux pump inh: 0; Mot1-301 SUMO: 11; VLA-4 inh: 20; ALR inh: -9; AHR act: 131*; AHR act cf: 149*; PXR act counter: 26*

What do the screens show for `Cc1ccc(NC(=S)N2CCN(Cc3ccccc3)CC2)cc1`?
Bfl-1 A1 inh: 0; Efflux pump inh: 0; Mot1-301 SUMO: -13; VLA-4 inh: -2; ALR inh: -5; AHR act: 1

Results for Cc1ccc(C)c(NC(=O)c2nc(Cl)ccc2Cl)c1 ?
Bfl-1 A1 inh: 1; Efflux pump inh: 0; VLA-4 inh: 12; AHR act: 81*; AHR act cf: 106*; PXR act counter: 112*

Results for Fc1cccc(NC(=S)Nc2cccc3ccccc23)c1 ?
Bfl-1 A1 inh: 0; Efflux pump inh: 0; Mot1-301 SUMO: -7; VLA-4 inh: 0; ALR inh: -11; AHR act: 82*; AHR act cf: 62*; PXR act counter: 100*

Results for O=c1c2[nH]c3cccc(Cl)c3c2ncn1Cc1ccncc1 ?
Bfl-1 A1 inh: 0; Efflux pump inh: 1; Mot1-301 SUMO: 5; VLA-4 inh: 4; ALR inh: 2; AHR act: 84*; AHR act cf: 74*; PXR act counter: 19*

What do the screens show for `O=C(N=Nc1c(O)[nH]c2ccccc12)c1ccc2c(c1)OCO2`?
Bfl-1 A1 inh: -6; Efflux pump inh: 0; Mot1-301 SUMO: -9; VLA-4 inh: 7; ALR inh: -1; AHR act: 95*; AHR act cf: 65*; PXR act counter: 21*

What do the screens show for `Cc1ccnc(NC(=O)c2cc(F)c(F)cc2Cl)n1`?
Bfl-1 A1 inh: 1; Efflux pump inh: 0; Mot1-301 SUMO: 29; VLA-4 inh: -3; ALR inh: 3; AHR act: 2

Results for COc1ccc(-c2[nH]c(-c3ccccc3)nc2SCC(=O)NCc2ccco2)cc1OC ?
Bfl-1 A1 inh: 0; Efflux pump inh: 0; Mot1-301 SUMO: 5; VLA-4 inh: -1; ALR inh: 72; AHR act: 121*; AHR act cf: 68*; PXR act counter: 75*

What do the screens show for `O=C(Nc1ccc(F)cc1)c1cnc(-c2ccccc2)nc1-c1ccccc1`?
Bfl-1 A1 inh: 1; Efflux pump inh: 0; Mot1-301 SUMO: -16; VLA-4 inh: 10; ALR inh: -1; AHR act: 124*; AHR act cf: 53*; PXR act counter: 81*

How did Cc1ccc2nc(Nc3nc(C)cc(C(F)(F)F)n3)nc(C)c2c1 do in these assays?
Bfl-1 A1 inh: 0; Efflux pump inh: 0; Mot1-301 SUMO: 7; VLA-4 inh: -5; AHR act: 98*; AHR act cf: 95*; PXR act counter: 131*

Results for Cc1cccc(NC(=O)c2cc(NC(=O)C3CCCCC3C(=O)O)ccc2N2CCCCC2)c1 (centres undefined) ?
Bfl-1 A1 inh: -1; Efflux pump inh: 0; Mot1-301 SUMO: 6; VLA-4 inh: 2; AHR act: 0

How did Cc1ccc(-n2nnnc2Sc2nc([N+](=O)[O-])nn2C)cc1C do in these assays?
Bfl-1 A1 inh: 1; Efflux pump inh: 0; Mot1-301 SUMO: 6; VLA-4 inh: -6; ALR inh: -16; AHR act: 0

What do the screens show for `COc1ccccc1-c1cn(-c2ccccc2)c(=S)[nH]1`?
Bfl-1 A1 inh: 2; Efflux pump inh: 0; Mot1-301 SUMO: -9; VLA-4 inh: 5; AHR act: 112*; AHR act cf: 109*; PXR act counter: 105*

What do the screens show for `Cc1cccc(NC(=S)NNC(=O)c2ccccc2OC(F)F)c1`?
Bfl-1 A1 inh: 0; Efflux pump inh: 0; Mot1-301 SUMO: -3; VLA-4 inh: -2; ALR inh: inconclusive; AHR act: 116*; AHR act cf: 121*; PXR act counter: 34*

Results for Cc1cc(N2CCC(C)CC2)nc(-c2ccccc2O)n1 ?
Bfl-1 A1 inh: 0; Efflux pump inh: 0; Mot1-301 SUMO: 6; VLA-4 inh: 0; ALR inh: -16; AHR act: 8

Results for CCOc1ccc(NC(=S)N(CCc2c(C)[nH]c3ccc(C)cc23)Cc2ccco2)cc1 ?
Bfl-1 A1 inh: 0; Efflux pump inh: 0; Mot1-301 SUMO: -1; VLA-4 inh: -18; ALR inh: -1; AHR act: 86*; AHR act cf: 67*; PXR act counter: 91*

Results for CCCn1c(O)c(N=NC(=O)c2ccco2)c2ccccc21 ?
Bfl-1 A1 inh: 0; Efflux pump inh: 0; Mot1-301 SUMO: -13; VLA-4 inh: 1; ALR inh: 7; AHR act: 87*; AHR act cf: 88*; PXR act counter: 50*

How did Cc1ccc(N=Nc2c(O)[nH]c3ccc(F)cc23)cc1 do in these assays?
Bfl-1 A1 inh: 0; Efflux pump inh: 0; Mot1-301 SUMO: -8; VLA-4 inh: -5; ALR inh: -8; AHR act: 114*; AHR act cf: 129*; PXR act counter: 22*

How did Cc1nnc(NC(=O)c2ccccc2F)s1 do in these assays?
Bfl-1 A1 inh: -1; Efflux pump inh: 0; Mot1-301 SUMO: -2; VLA-4 inh: 9; ALR inh: -12; AHR act: 0

What do the screens show for `O=C(N[C@H](C(=O)O)c1ccccc1)C1CCC(Cn2cnc3ccccc3c2=O)CC1` (some centres undefined)?
Bfl-1 A1 inh: 0; Efflux pump inh: 0; Mot1-301 SUMO: -24; VLA-4 inh: -3; ALR inh: -4; AHR act: 0
